The list is not random: actives were taken first. Their share in the collection is about 3.2%.
GLP-1R inv ag: inverse agonists of human GLP-1 receptor. Potency, µM (doses to about 38.3 µM), most hits filed as inhibitors. 1.6% of 410,000 active. HEK293 GLP-1R CRE-luciferase, luminescence, 24 h; GLP-1R form is constitutively active; also: nearly all actives have a fitted effect of over 55% in size
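Using stably transfected HEK293 (constitutively active GLP-1R, cAMP-luciferase reporter), compounds were incubated 24 hr and luciferase measured by luminescence.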
GLP-1R agonist: GLP-1 receptor (human) agonism | P43220 | HEK293 GLP-1R CRE-luciferase, luminescence, 4-6 h; cells express a hypersensitive GLP-1R form | Potency, µM (titrated, usually from 45.6 µM), actives largely listed as activators | 0.007% of 380,000 active
HEK293 tox: cytotoxicity counter-screen for GLP-1 receptor inverse agonists | 0.13% of 410,000 active | AID 624418 | HEK293 cAMP-luciferase reporter cells, luminescence, 24 h | Potency, µM (series often up to 38.3 µM), most hits filed as inhibitors;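 also: loss of luciferase light is scored as toxicity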
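A 23 nL compound transfer followed 12 hours of cell culture at 37 deg C; exposure then lasted 24 hr. Luciferase assay detection reagent was dispensed and plates read for luminescence after a 12 min room-temperature wait.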
ClpP mod: qHTS Assay for Activators of ClpP | 1.9% of 340,000 active | AID 651965, 2013 | purified B. subtilis ClpP, FRET peptide cleavage, 20 min | ATP-dependent Clp protease proteolytic subunit (Bacillus subtilis (strain 168)), P80244 | Potency, µM (doses to about 57.5 µM); active = well fitted falling curve with a large enough effect; inconclusive = small, poorly fitted or top-dose-only effect; inactive = no such curve, though single readings can be large or run the other way; also: the source files actives as falling curves though it sought activators and does not explain the sign; nearly all actives have a fitted effect of over 65% in size
Target sequence (P80244 whole entry, looked up): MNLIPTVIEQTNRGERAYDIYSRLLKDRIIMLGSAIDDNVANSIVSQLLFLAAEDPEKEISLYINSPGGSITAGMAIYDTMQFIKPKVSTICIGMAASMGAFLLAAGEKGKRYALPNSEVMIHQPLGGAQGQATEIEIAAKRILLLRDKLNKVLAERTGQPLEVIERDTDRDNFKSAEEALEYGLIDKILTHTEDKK
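ClpP 10 microg/mL final, pH 8 Tris/KCl buffer with BSA, glycerol, Tween-20; compound pinned in; FRET-FV substrate; RT 20 min; Ex320/Em430; ΔFRET vs ADEP 5.8 microM, DMSO, no enzyme.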
Numbers stand for hits; 0 = inactive; ? = inconclusive; - = no result given. Unless noted, calls follow the shape of the dose curve; as a rule, active = well fitted curve in the direction sought with a large enough effect; inconclusive = small, poorly fitted or top-dose-only effect, or another doubt; inactive = no such curve, though single readings can be large; an effect the other way counts as inactive or inconclusive.

SMILES	GLP-1R inv ag	GLP-1R agonist	HEK293 tox	ClpP mod
COCc1cc(C)nc(N2CCNCC2)c1C#N	0	0	0	15.8µM
CCOC(=O)c1c(/N=C/N(C)C)sc(C)c1C	0	0	0	-
O=C(Cc1cccc([N+](=O)[O-])c1)NCc1nc2cccnc2n1Cc1ccc(F)cc1	0	-	0	0
Cc1ccc(NC(=O)C(C)Oc2ccccc2)cc1S(=O)(=O)N1CCCCCC1 (centres undefined)	12.6µM	0	0	0
O=C(NCCCN1CCOCC1)c1cc2ccccc2oc1=O	0	0	0	28.2µM
COc1c(Br)cc2c(C)c(C(=O)O)oc2c1Br	0	0	0	0
COc1ccc(CCNC(=O)CC(=O)N/N=C/c2ccc(C(=O)O)cc2)cc1OC	0	0	0	14.1µM
Cc1nn2c(=O)cc(COC(=O)c3ccc(NC(=O)c4cccc(Br)c4)cc3)nc2s1	0	-	0	0
CC(C)CC(C(=O)Nc1oc(-c2ccccc2)c(-c2ccccc2)c1C#N)N1C(=O)c2ccccc2C1=O (centres undefined)	10µM	0	0	0
COc1cccc2cc(NC(=O)C3CCCCC3)c(=O)oc12	0	0	0	35µM
CCN(CC)S(=O)(=O)c1ccc(OC)c(NC(=O)C(C)Oc2ccc3c(C)cc(=O)oc3c2)c1 (centres undefined)	0	0	?	25µM
C#CC(c1ccccc1)(c1ccccc1)n1ccnc1	?	0	0	0
COc1ccc2cc(C(=O)NCc3ccco3)c(=Nc3ccc(C(=O)O)cc3)oc2c1	0	0	0	20µM
O=C(CC1CCCCC1)N1CCN(c2ccccn2)CC1	0	0	0	32µM
O=C(c1cc(-c2cccs2)nc2ccccc12)N1CCN(S(=O)(=O)c2cccc(F)c2)CC1	?	0	0	28.2µM
O=C(CNc1cccc(S(=O)(=O)N2CCCCCC2)c1)Nc1cccc([N+](=O)[O-])c1	7.1µM	0	?	0
Cn1c(=O)c(-c2ccccc2)nc2ccccc21	0	0	0	25.1µM
CCc1cc2c(cc3c(=O)n(CCCC(=O)NCc4cccc(Br)c4)ncn32)s1	0	-	0	0
COc1ccc(NC(C)c2cc(Cl)ccc2O)cc1 (centres undefined)	0	0	0	3.2µM
COc1cc(-c2nc(Cn3nnc(C(=O)Nc4ccccc4)c3C)c(C)o2)cc(OC)c1OC	0	0	0	28µM
N=c1c(C(=O)NC2CCCCC2)cc2c(=O)n3ccccc3nc2n1Cc1cccnc1	0	0	0	-
Brc1ccc(-c2nc3ccccn3c2Nc2ccc3c(c2)OCCO3)o1	?	-	0	?
OCC1OC(n2ccc3c(SCc4ccccc4)ncnc32)C(O)C1O (centres undefined)	0	0	0	35.5µM
Cc1ccc(-c2nc3ccc(Cl)cn3c2Nc2ccc3c(c2)OCCO3)s1	0	0	0	0
Cc1ccc([C@@H]2CC=C(C(=O)O)[C@H](c3ccc(C(C)(C)C)cc3)N2S(=O)(=O)c2ccc(C)cc2)cc1	?	0	0	0
SMILES	GLP-1R inv ag	GLP-1R agonist	HEK293 tox	ClpP mod
O=C(CN1c2ccccc2Sc2ccccc21)NNC(=S)Nc1ccc(Cl)cc1Cl	0	0	0	0
C=C(C)C(=O)OCC(=O)NCc1ccccc1	?	0	11µM	-
CC(Sc1nnc(-c2ccncc2)n1C)C(=O)NCC(=O)Nc1ccc(F)c(F)c1F (centres undefined)	0	0	0	0
O=C(CSc1c2c(nc3cc(Cl)ccc13)CCCC2)N1CCN(c2ccccc2F)CC1	?	-	0	0
CCCCc1n[nH]c2c1/C(=N/O)CC(c1ccccc1)C2 (centres undefined)	?	0	0	17.8µM
Nc1c(C(=O)NCc2ccccc2)c2nc3ccccc3nc2n1CCCN1CCOCC1	?	0	0	0
COc1cccc(CNC(=O)C2CCN(S(=O)(=O)c3c(C)noc3/C=C/c3cccs3)CC2)c1	0	-	0	0
CCc1cccc(CC)c1-n1c(SCC(=O)N2CCCc3ccccc32)nc(O)cc1=O	10µM	0	0	0
CC1CCCN(CCCOc2ccc(Cl)cc2Br)C1 (centres undefined)	?	0	0	0
Cc1cccc(NC(=S)Nc2ccccn2)c1	11µM	0	?	-
COc1cc2c(cc1NCc1ccccn1)oc1ccccc12	0	0	0	28.2µM
COc1ccccc1CN1CN(S(=O)(=O)c2ccccc2)c2nc3ccccc3nc21	2.8µM	0	0	0
Cc1ccc(S(=O)(=O)N2[C@@H](c3ccc(C(C)(C)C)cc3)C(C(=O)O)=CC[C@H]2c2ccc(C(C)C)cc2)cc1	3.2µM	0	?	0
Cc1cccc(N2C(=O)CSC23C(=O)N(CC(=O)NCc2ccccc2Cl)c2ccccc23)c1 (centres undefined)	10µM	0	0	0

High-throughput results: PubChem BioAssay, National Center for Advancing Translational Sciences (NCATS)
